# Experimental data taken from PubChem BioAssay (NCATS).
# Inconclusive results are not listed. Entries that show only a call come without a potency. A number with no mark means an inactive call. Active and inactive are the calls of the source. Calls come from the whole dose curve; as a rule, active = well fitted inhibition curve with a large enough effect; inconclusive = small, poorly fitted or top-dose-only effect; inactive = flat fitted curve, though single readings scatter.
# How the values were obtained:
# [1] = molecular target: Glutathione peroxidase 1 (Homo sapiens) (UniProt P07203); experiment: Primary qHTS Assay for Inhibitors of Recombinant Selenoprotein Glutathione Peroxidase 1 (GPX1) (AID 1845191)
# Method in brief: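 NADPH consumption tracked by fluorescence at 340/450 nm between t=0 and t=15 min, room temperature. Final mix: 10 nM GPX1, 100 nM glutathione reductase, 1 mM GSH, 0.5 mM NADPH, 0.5 mM cumene hydroperoxide, 0.01% BSA; 30 min compound–enzyme preincubation.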
# [2] = molecular target: Phospholipid hydroperoxide glutathione peroxidase GPX4 (Homo sapiens) (UniProt P36969); experiment: Primary qHTS Assay for Inhibitors of Recombinant Selenoprotein Glutathione Peroxidase 4 (GPX4) (AID 1845192)
# Method in brief: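 NADPH consumption followed by fluorescence at 340/450 nm, t=0 and after 15 min at room temperature. Reaction started with cumene hydroperoxide (0.5 mM final) after 30 min compound–GPX4 preincubation; final 200 nM GPX4, 100 nM GR, 1 mM GSH, 0.5 mM NADPH.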
# Note: nearly all actives have a fitted effect of over 65% in size.
# Potency is the fitted concentration of half-maximal effect.
# Phospholipid hydroperoxide glutathione peroxidase GPX4 (Homo sapiens), sequence (P36969 whole entry, looked up): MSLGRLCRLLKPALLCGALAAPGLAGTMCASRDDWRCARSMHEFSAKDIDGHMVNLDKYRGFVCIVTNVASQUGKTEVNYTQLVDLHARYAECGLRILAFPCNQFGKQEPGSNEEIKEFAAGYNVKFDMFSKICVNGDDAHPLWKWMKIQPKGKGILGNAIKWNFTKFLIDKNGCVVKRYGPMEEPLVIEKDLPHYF
# Glutathione peroxidase 1 (Homo sapiens), sequence (P07203 whole entry, looked up): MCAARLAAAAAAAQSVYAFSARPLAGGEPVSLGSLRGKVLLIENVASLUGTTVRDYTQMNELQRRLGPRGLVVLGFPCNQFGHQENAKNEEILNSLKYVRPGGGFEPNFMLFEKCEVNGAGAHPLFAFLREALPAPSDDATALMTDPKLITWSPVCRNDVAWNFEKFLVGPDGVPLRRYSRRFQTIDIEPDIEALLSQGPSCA
Structure (SMILES),Potency [1],Potency [2]
O=C(CCc1cc(=O)[nH]o1)N[C@H](C1CCNCC1)C1CC(O)C1 (some centres undefined),inactive,
Cn1c(/C=C/C(=O)NO)ccc1/C=C/C(=O)c1cccc(F)c1,inactive,
C[C@H](Cc1cc2c(c(C(N)=O)c1)N(CCCO)CC2)NCCOc1ccccc1OCC(F)(F)F,inactive,inactive
CN1CCN(C(c2ccc(Cl)cc2Cl)c2sc3nc(-c4ccco4)nn3c2O)CC1 (centres undefined),inactive,
Fc1ccc(N2CCN(c3nc4ccccc4c4nc(-c5ccccc5)nn34)CC2)cc1,inactive,
COc1cc2oc(-c3ccccc3)cc(=O)c2c(OC)c1OC,inactive,
CN1CCN(C(c2ccc(F)cc2)c2sc3nc(-c4ccco4)nn3c2O)CC1 (centres undefined),inactive,
O=[N+]([O-])c1cc(S(=O)(=O)Nc2ccc(O)c3ccccc23)ccc1Cl,inactive,
C/C(=N\N=C(N)N)c1ccc(NC(=O)Nc2ccc(/C(C)=N/N=C(N)N)cc2)cc1,inactive,
CC(C)CC(NC(=O)CNC(=O)C(Cc1ccc(O)cc1)NC(=O)C(CO)NC(=O)C(Cc1c[nH]c2ccccc12)NC(=O)C(Cc1cnc[nH]1)NC(=O)C1CCC(=O)N1)C(=O)NC(CCCN=C(N)N)C(=O)N1CCCC1C(=O)NCC(N)=O (centres undefined),inactive,inactive
CN(Cc1cccc(N2CCN(C(c3ccccc3)c3ccccc3)CC2)c1)[S+](C)(=O)[O-],inactive,
Cc1cc(C)n(CCc2nc3c4ccccc4nc(N4CCN(c5cccc(C)c5C)CC4)n3n2)n1,inactive,
COc1ccc(-c2c(C)nn3c4c(cnc23)C(=O)CC(c2ccc(C)cc2)C4)cc1 (centres undefined),inactive,
Cn1cc(CN2CCN(C(c3ccccc3)c3ccccc3)CC2)cc1C#N,inactive,
[2H]C([2H])([2H])C(CCC[C@@H](C)[C@H]1CC[C@H]2/C(=C/C=C3\C[C@@H](O)C[C@H](O)C3=C)CCC[C@]12C)C([2H])([2H])[2H],inactive,14.1 µM (active)
COC(=O)CCSC/C=C(\C)CCn1cc(CCc2ccc(-c3ccccc3)cc2)nn1,inactive,
O=C(O)CSc1nnc(Br)n1-c1ccc(C2CC2)c2ccccc12,inactive,inactive
CCC1OC(=O)C(C)C(OC2CC(C)(OC)C(O)C(C)O2)C(C)C(OC2OC(C)CC(N(C)C)C2O)C(C)(O)CC(C)C2NC(COCCOC)OC(C2C)C1(C)O (centres undefined),inactive,inactive
CC(=O)OCC1=C(C(=O)O)N2C(=O)[C@@H](NC(=O)[C@H](N)c3ccccc3)[C@H]2SC1,10.1 µM (active),15.8 µM (active)

Structure (SMILES),Potency [1],Potency [2]
CC(C)=C(C#N)C(=O)N1CCCN(c2cc(NCCC(=O)O)nc(-c3ccccn3)n2)CC1,inactive,
CCc1ccc(Nc2c(F)c(F)cc(F)c2F)c(CC(=O)O)c1,inactive,
O=C(O)C1=C(CSc2nnnn2CS(=O)(=O)O)CS[C@@H]2[C@@H](NC(=O)[C@H](O)c3ccccc3)C(=O)N12,11.4 µM (active),
N#Cc1ccc(-c2csc(NN=C3CCCC3)n2)cc1,inactive,
Fc1ccc(N2CCN(c3nc4ccccc4c4nc(-c5cccnc5)nn34)CC2)cc1,inactive,
Cn1cc(OCC(O)CNC(C)(C)C)c2ccccc2c1=O (centres undefined),inactive,inactive
CCOC(=O)[C@H](C)C[C@@H](Cc1ccc(-c2ccccc2)cc1)NC(=O)CCC(=O)O,inactive,
CCCCCCCCCCCCCCCC(=O)OC1CCCn2c1nc(C)c(CCN1CCC(c3noc4cc(F)ccc34)CC1)c2=O (centres undefined),inactive,inactive
COc1ccc(Nc2cc(C)c3cc(NC(=O)c4cc(OC)cc(OC)c4)ccc3n2)cc1,inactive,
Cc1cc(Nc2cccc(C(F)(F)F)c2)nc2ccc(NC(=O)c3ccc(=O)[nH]c3)cc12,inactive,
Nc1nc(CC(=O)Nc2ccc(CCNC[C@H](O)c3ccccc3)cc2)cs1,inactive,
C#C[C@]1(O)CC[C@H]2[C@@H]3CCC4=CC(=O)CC[C@@H]4[C@H]3C(=C)C[C@@]21CC,inactive,inactive
CCC(C)CC(C)CCCCCCCCC(=O)N[C@H]1C[C@@H](O)[C@@H](NCCN)NC(=O)[C@@H]2[C@@H](O)CCN2C(=O)[C@H]([C@H](O)CCN)NC(=O)[C@H]([C@@H](O)[C@H](O)c2ccc(O)cc2)NC(=O)[C@@H]2C[C@@H](O)CN2C(=O)[C@H]([C@@H](C)O)NC1=O (some centres undefined),inactive,inactive
CO[C@@H]1C[C@H](O[C@H]2[C@H](C)[C@H](O[C@@H]3O[C@@H](C)C[C@@H](N(C)C)[C@H]3OC(C)=O)[C@H](C)C[C@]3(CO3)C(=O)[C@H](C)[C@H](OC(C)=O)[C@H](C)[C@H](C)OC(=O)[C@@H]2C)O[C@H](C)[C@H]1OC(C)=O,inactive,inactive
CN[C@@H]1[C@@H](O[C@H]2O[C@H](CO)[C@@H](N)[C@H](O)[C@H]2O)O[C@H]2C[C@@H](N)[C@H](O[C@H]3[C@H](O)[C@@H](O)[C@H](N)C[C@@H]3N)O[C@@H]2[C@@H]1O,inactive,inactive
CC[C@H]1OC(=O)C[C@@H](O)[C@H](C)[C@@H](OC2OC(C)C(O)C(N(C)C)C2O)[C@@H](CCN2CCCCC2)C[C@@H](C)C(=O)/C=C/C(C)=C/[C@@H]1CN1CCCCC1 (some centres undefined),inactive,inactive
CCCCCCCCCCCC(=O)OCN1C(=O)CCc2ccc(OCCCCN3CCN(c4cccc(Cl)c4Cl)CC3)cc21,inactive,inactive
CCC(=O)NC[C@@H]1C[C@H]1c1cccc2c1CCO2,inactive,inactive
OCc1cc(C(O)CNCCCCCCOCCOCc2c(Cl)cccc2Cl)ccc1O (centres undefined),inactive,inactive
